# Compound activity deposited in PubChem by National Center for Advancing Translational Sciences (NCATS).
# GPT2 inh: Primary qHTS assay for inhibitors of Glutamate pyruvate transaminase 2 (GPT2); Recombinant GPT2, coupled pyruvate oxidase/HRP Amplex Red fluorescence; Potency, µM (titrated, usually from 57.7 µM), for inactives: at the highest dose activity change, negative = inhibition, most hits filed as inhibitors; actives 0.25% (n = 100,000); Alanine aminotransferase 2 (Homo sapiens), Q8TD30; also: nearly all actives have a fitted effect of over 60% in size
# Target sequence (Q8TD30 whole entry, looked up): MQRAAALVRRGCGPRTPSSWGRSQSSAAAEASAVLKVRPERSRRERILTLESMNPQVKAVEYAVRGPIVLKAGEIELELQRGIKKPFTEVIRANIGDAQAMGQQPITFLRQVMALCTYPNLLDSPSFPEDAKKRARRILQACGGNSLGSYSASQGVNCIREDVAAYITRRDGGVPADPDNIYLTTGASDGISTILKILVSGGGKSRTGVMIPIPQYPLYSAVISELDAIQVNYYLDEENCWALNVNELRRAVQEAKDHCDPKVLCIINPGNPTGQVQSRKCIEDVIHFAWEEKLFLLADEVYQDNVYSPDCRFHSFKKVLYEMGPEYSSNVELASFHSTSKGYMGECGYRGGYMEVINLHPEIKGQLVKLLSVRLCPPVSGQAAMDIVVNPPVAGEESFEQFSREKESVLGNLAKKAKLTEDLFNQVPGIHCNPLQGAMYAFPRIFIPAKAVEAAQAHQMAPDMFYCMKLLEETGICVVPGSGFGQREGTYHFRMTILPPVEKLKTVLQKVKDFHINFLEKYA
#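 Recombinant GPT2 (10ng/uL) with 250uM a-KG and 2mM L-alanine, 30 min at room temperature, in HEPES pH 7.5 buffer. Pyruvate detected by pyruvate oxidase/HRP/Amplex Red fluorescence after 30 min in the dark; AOA (50uM) as positive control.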
# Luciferase inh: Firefly luciferase inhibition profiling of diverse chemical library using quantitative high-throughput screening; Luciferin 4-monooxygenase (Photinus pyralis), P08659; purified P. pyralis luciferase, luminescence, biochemical; Potency, µM (doses to about 115 µM), usual class: inhibitors; actives 2.5% (n = 76,000); AID 1347043, 2019; also: nearly all actives have a fitted effect of over 65% in size
#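 Luminescence read by CCD imaging after purified firefly luciferase (10nM final) was added to substrate buffer holding 10uM D-luciferin and 10uM ATP, pH 7.5, pre-dosed with compound.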
# HEK293 tox: Cytotoxic Profiling in HEK 293 Cell Line of Diverse Libraries Using Quantitative High-Throughput Screening. HEK 293 viability, ATP luminescence (CellTiter-Glo), 48-72 h. Potency, µM (highest dose often 115 µM), for the others: top-dose activity change, negative = cytotoxicity, most hits filed as inhibitors. actives 6.6% (n = 94,000). AID 1345083, 2018; also: nearly all actives have a fitted effect of over 60% in size
#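 250 HEK 293 cells/well; compound by pintool; incubated 48 or 72 hr at 37 degree Celsius; CellTiter-Glo added, 10 min RT, luminescence imaged.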
# NPR1 antag: Natriuretic polypeptide receptor (hNpr1) antagonism - Primary qHTS | HEK293 hNpr1 GloSensor cGMP, ANP-stimulated luminescence | actives 1.6% (n = 76,000) | Potency, µM (titrated, usually from 46.3 µM), for the others: top-dose activity change, negative = inhibition, actives largely listed as inhibitors | AID 1347048, 2019; calls by dose curve; also: nearly all actives have a fitted effect of over 60% in size
#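 HEK293 cells stably expressing human Npr1 and cGMP GloSensor pGS-40F, loaded 2 h with 2% GloSensor reagent, given compound 30 min at room temperature. Luminescence read before and 20 min after 0.1 nM hNppA.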
# 3T3 cytotox: Cytotoxic Profiling in NIH 3T3 Cell Line of Diverse Libraries Using Quantitative High-Throughput Screening; Potency, µM (top dose mostly 96.7 µM), for inactives: top-dose activity change, negative = cytotoxicity, actives largely listed as inhibitors; AID 1345082, 2018; actives 4.3% (n = 94,000); NIH 3T3 viability, CellTiter-Glo ATP luminescence, 48-72 h; also: nearly all actives have a fitted effect of over 55% in size
#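 Mouse fibroblast NIH 3T3 cells, 400 per well, received compound via pintool and were incubated for 48 or 72 hr prior to CellTiter-Glo ATP luminescence measurement.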
# Active calls of the source: *; i = inactive; ? = inconclusive; . = no result given; ! = not active in a repeat; [ ] = another dose, or the depositor's remark. Shown are actives, neighbours in structure and some others; about 10% of the full set was active somewhere. Unless noted, calls follow the shape of the dose curve; as a rule, active = well fitted curve in the direction sought with a large enough effect; inconclusive = small, poorly fitted or top-dose-only effect, or another doubt; inactive = no such curve, though single readings can be large; an effect the other way counts as inactive or inconclusive. % is scaled to controls: 0 for no effect and ±100 for the full control effect; potency is read from the fitted curve at half-maximal effect.
SMILES,GPT2 inh,Luciferase inh,HEK293 tox,NPR1 antag,3T3 cytotox
CC(C)C[C@@H]1N[C@H](C(=O)N2CCOCC2)Cc2cn(Cc3cccnc3)c3cccc1c23,-12.3%[88.5 µM],i,-26.4%[172 µM],-11.6%[70.6 µM],-15.3%[138 µM]
CCc1nn(-c2ccc(OC)cc2)c(Oc2ccccc2F)c1CCC(=O)NC(C)C,-8.8%,i,?,1.8%,?
CNC(=O)CNC(=O)c1cccc(-c2ccc(SC)cc2)c1,i,.,?,.,?
O=C(Nc1ccc2c(c1)OCCO2)N1CCCC(c2nnnn2-c2ccccc2)C1 (configuration not stated),i,.,?,.,-26.6%
COC(=O)[C@@H]1Cc2c([nH]c3ccccc23)[C@H]2C[C@@H](NCCCn3ccnc3)C[C@@H](c3cccc(Cl)c3)N21,0.6%,i,28.2µM*,-12.0%,17.8µM*
CCOc1ccc(NC(=O)c2cc3c(s2)CN(C2CCCC2)C3)cc1,1.7%,i,?,-19.6%,?
CC(C)c1nc2c(c(-c3ccc(Cl)cc3)n1)CCN(Cc1ccsc1)CC2,i,.,44.7µM*,.,?
Cn1c(CO[C@H]2CN(Cc3cnc4ccccc4c3)C[C@H]2F)nc2ccccc21,i,i,79.4µM*,?,?
COc1ccc(-c2ccc(NC(=O)c3ccc(F)cc3)cc2)nn1,.,.,1.7%[172 µM],.,3.8%[138 µM]
c1ccc(OCC2CN(Cc3ccc4[nH]ccc4c3)CC23CN(c2ccccc2)C3)cc1 (configuration not stated),-33.4%[88.5 µM],i,28.2µM*,?,25.1µM*
Cc1ccsc1C(=O)N1CCC2(CC1)CC(N(C(=O)c1ccccc1)C1CC1)CCO2 (configuration not stated),0.2%,i,50.1µM*,-7.0%,?
Cc1ccc(NC(=O)Cn2c(-c3ccc(F)cc3)nc(C)c(CCO)c2=O)c(Cl)c1,i,i,?,-13.0%,-22.5%
Cn1ccc2c(C(=O)NCCc3cnc[nH]3)nc(-c3cccnc3)cc21,i,i,-23.8%[172 µM],0.3%[70.6 µM],44.7µM*
CN1Cc2cc(F)ccc2N(CC(O)COc2ccccc2)CCC1=O (configuration not stated),.,.,-29.9%,.,?
Cc1c(CN2CC(Oc3ccccc3C(=O)NCc3ccccc3)C2)cnn1C,i,i,?,-12.0%,-7.7%
COc1ccccc1CN1CCCn2nc(C)c(-c3cnccc3C)c21,i,i,39.8µM*,?,44.7µM*
CCc1nc2c(c(-c3ccc(O)cc3)n1)CN(Cc1ccsc1)CC2,?,.,-14.8%,.,-37.6%
c1ccc(OCC2CN(Cc3ccncc3)CC23CN(c2ccccc2)C3)cc1 (configuration not stated),-1.4%[88.5 µM],i,?,-1.6%[70.6 µM],89.1µM*
CCc1ccc(N2CC(c3noc(-c4ccc(OC)cc4OC)n3)CC2=O)cc1 (configuration not stated),i,i,?,-23.3%,?
COc1ccc(-c2noc([C@@H]3C[C@@H](O)CN3Cc3cccc(C#N)c3)n2)cc1,-6.4%[88.5 µM],22.4µM*,?,?,-25.8%[138 µM]
CC(C)(O)CCc1cccc(C(=O)NCCNc2cccnc2)c1,?,i,31.6µM*,-6.3%,?
O=c1n(-c2ccc(C(F)(F)F)cc2)nc2n1CCN(Cc1ccc(F)cc1)C2,0.2%,i,31.6µM*!,-23.7%,39.8µM*
CN1Cc2ccc(NCc3ccccc3)nc2C(C)(C(=O)NCCc2cnc[nH]2)C1 (configuration not stated),2.2%[88.5 µM],i,?,0.0%[70.6 µM],?
Cc1cnc(CN(C)Cc2cn(-c3ccccc3)nn2)[nH]1,3.4%,i,-8.8%,0.5%,-6.1%
CCCn1c(C)cnc1CC1CCN(S(=O)(=O)c2ccc3c(c2)CCC3)C1 (configuration not stated),-0.6%,i,?,-5.9%,?
SMILES,GPT2 inh,Luciferase inh,HEK293 tox,NPR1 antag,3T3 cytotox
CC(=O)Nc1ccc(CN2CCn3c(nn(-c4ccc(Cl)cc4)c3=O)C2)cc1,i,.,?,.,?
CSc1ccc(NC(=O)C2CCN(C(=O)c3ncn4c3COC(c3ccc(F)cc3)C4)CC2)cc1 (configuration not stated),i,?,?,-26.9%,-2.5%
O=C(C1CCN([S+](=O)([O-])c2ccccc2)C1)N1CCC(c2nc3ncccc3[nH]2)CC1 (configuration not stated),i,.,-12.3%,.,-15.9%
Cc1ccc(C(=O)NCc2ccnc3[nH]ccc23)cc1,-4.2%[88.5 µM],?,3.1%[172 µM],1.4%[70.6 µM],-2.3%[138 µM]
O=C(C1CCCN1c1nccc(Nc2ccccc2F)n1)N1CCN(Cc2ccccc2)CC1 (configuration not stated),i,.,31.6µM*,.,?
c1ccc2ncc(CN3CC[C@H](c4nc5ccccc5[nH]4)C3)cc2c1,-4.1%[88.5 µM],i,70.8µM*,-16.4%[70.6 µM],?
COCCN1C(=O)c2cccn2CC1CNC(=O)c1ccc(-n2c(C)ccc2C)cc1 (configuration not stated),i,.,25.1µM*,.,?
C#CCNC(=O)[C@@H]1Cc2c[nH]c3cccc(c23)[C@H](CC(C)C)N1,i,i,70.8µM*,-2.8%[70.6 µM],100µM*
CC(C)CNC(=O)c1nc2cccnc2n(CCc2ccccc2)c1=O,-4.9%,.,?,.,?
COCCN1Cc2nc(Nc3ccc(C(F)(F)F)cc3)ccc2OCC1=O,3.9%[88.5 µM],i,?,-22.9%[70.6 µM],?
CCCCNc1nc2c(s1)C[C@]1(C)CC[C@@H]3[C@H](OC(=O)[C@H]3C)[C@H]1[C@@H]2C,?,?,?,17.8µM*,?
CCOC(=O)[C@@H]1CN(C(=O)C2CC2)[C@H]2c3cccc(F)c3O[C@@H]12,.,.,?,.,-19.0%
COc1cccc(C(=O)N2CCCC2C(=O)N2CCCC2c2nc3ccncc3[nH]2)c1 (configuration not stated),i,.,-3.7%,.,-13.6%
O=C(Nc1ccc(Oc2cccnc2)cc1)C1CCN(CCCc2ccccc2)CC1,0.2%,i,25.1µM*,-11.9%,?
CN(C)C(=O)c1ccnc(-c2nnc3ccc(N4CCCCC4)nn23)c1,1.8%[88.5 µM],i,4.7%[172 µM],-2.1%[70.6 µM],31.6µM*
O=C(NC1CCN(c2ccnc3ccnn23)CC1)c1cccc(Cl)c1,i,.,?,.,?
